From PubChem BioAssay (Tox21)
Records with an inconclusive call do not appear. Calls of active or inactive are those of the source. Unless noted, calls come from the whole dose curve; as a rule, active = well fitted curve in the direction sought with a large enough effect in the repeat runs; inconclusive = weak or mixed curves; inactive = no such curve, though single readings can be large; an effect the other way counts as inactive or inconclusive.

Tests used:
[1] = qHTS assay to identify small molecule agonists of the peroxisome proliferator-activated receptor delta (PPARd) signaling pathway - cell viability counter screen (AID 743211); note: % is set by controls: 0 for no effect and ±100 for the full control effect; nearly all actives have a fitted effect of over 55% in size
How it was run: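 PPARd-bla HEK293H cells (UAS-beta-lactamase reporter) were treated with compounds for 17 h at 37 C. Viability was then read in the same wells by CellTiter-Glo luminescence after 30 min at room temperature.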

[2] = target: Peroxisome proliferator-activated receptor delta (Homo sapiens) (UniProt Q03181); assay: qHTS assay to identify small molecule agonists of the peroxisome proliferator-activated receptor delta (PPARd) signaling pathway (AID 743212; calls by dose curve; note: % is set by controls: 0 for no effect and ±100 for the full control effect)
Chain of Peroxisome proliferator-activated receptor delta (Homo sapiens) (Q03181 whole entry, looked up): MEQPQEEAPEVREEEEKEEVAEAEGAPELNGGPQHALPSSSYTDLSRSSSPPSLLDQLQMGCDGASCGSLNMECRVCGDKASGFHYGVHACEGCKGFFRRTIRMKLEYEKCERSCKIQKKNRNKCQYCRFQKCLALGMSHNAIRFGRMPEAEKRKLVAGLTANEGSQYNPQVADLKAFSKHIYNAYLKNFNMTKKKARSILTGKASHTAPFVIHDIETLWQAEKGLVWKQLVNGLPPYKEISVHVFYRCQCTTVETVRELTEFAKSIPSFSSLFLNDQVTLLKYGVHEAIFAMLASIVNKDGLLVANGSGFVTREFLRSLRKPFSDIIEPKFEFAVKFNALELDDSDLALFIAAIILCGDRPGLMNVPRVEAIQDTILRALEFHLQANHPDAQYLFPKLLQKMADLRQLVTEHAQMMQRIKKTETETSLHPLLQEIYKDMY
How it was run: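 HEK293H UAS-bla reporter cells, human PPARd system; compounds delivered in DMSO after 5 h plating, then at 37 C. Beta-lactamase FRET read, 2 h RT substrate step.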

[3] = target: Peroxisome proliferator-activated receptor delta (Homo sapiens) (UniProt Q03181); assay: qHTS assay to identify small molecule antagonists of the peroxisome proliferator-activated receptor delta (PPARd) signaling pathway (AID 743215; active = well fitted inhibition curve with a large enough effect in the signal ratio in the repeat runs, not every such curve was filed as active; the % refers to the signal ratio;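 note: cells stimulated with agonist L165041 at 300 nM final during compound exposure; series mostly up to about 62 µM; % is set by controls: 0 for no effect and ±100 for the full control effect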)
How it was run: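 PPARd UAS-bla HEK293H cells were pre-incubated 5 h at 37 C, then given test compounds in DMSO plus agonist L165041 (300 nM final). After 17 h at 37 C, beta-lactamase FRET substrate was added; fluorescence read after 2 h at room temperature.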

[4] = qHTS assay to identify small molecule agonists of the farnesoid-X-receptor (FXR) signaling pathway - cell viability counter screen (AID 743218); note: % is set by controls: 0 for no effect and ±100 for the full control effect; nearly all actives have a fitted effect of over 45% in size
How it was run: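 FXR-UAS-bla HEK 293T cells, plated 5 h at 37 C, were exposed to compounds for 16 h at 37 C. CellTiter-Glo was then added to the same wells as the bla readout; luminescence read after 30 min at room temperature.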

[5] = qHTS assay to identify small molecule antagonists of the farnesoid-X-receptor (FXR) signaling pathway - cell viability counter screen (AID 743221; active = well fitted cell-killing curve with a large enough effect in the repeat runs, not every such curve was filed as active; note: % is set by controls: 0 for no effect and ±100 for the full control effect; nearly all actives have a fitted effect of over 50% in size)
How it was run: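 FXR-UAS-bla HEK 293T cells were treated with test compounds plus chenodeoxycholic acid (50 uM final) for 16 h at 37 C. Cell viability in the same wells was then read as CellTiter-Glo luminescence after 30 min at room temperature.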

[6] = target: Vitamin D3 receptor (Homo sapiens) (UniProt P11473); assay: qHTS assay to identify small molecule agonists of the vitamin D receptor (VDR) signaling pathway (AID 743222; calls by dose curve; note: % is set by controls: 0 for no effect and ±100 for the full control effect)
Chain of Vitamin D3 receptor (Homo sapiens) (P11473 whole entry, looked up): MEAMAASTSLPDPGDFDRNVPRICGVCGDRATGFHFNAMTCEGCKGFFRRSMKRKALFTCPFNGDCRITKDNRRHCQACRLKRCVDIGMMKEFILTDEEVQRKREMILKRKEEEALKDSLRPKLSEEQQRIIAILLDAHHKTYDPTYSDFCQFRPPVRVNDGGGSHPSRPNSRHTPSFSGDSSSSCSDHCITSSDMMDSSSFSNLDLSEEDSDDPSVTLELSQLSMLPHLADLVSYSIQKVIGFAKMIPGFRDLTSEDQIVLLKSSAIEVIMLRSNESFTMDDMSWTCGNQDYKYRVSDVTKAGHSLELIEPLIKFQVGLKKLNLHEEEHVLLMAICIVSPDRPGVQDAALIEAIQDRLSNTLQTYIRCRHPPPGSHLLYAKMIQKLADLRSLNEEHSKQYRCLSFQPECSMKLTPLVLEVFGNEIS
How it was run: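 VDR-bla cells were plated 4 h at 37C/5% CO2, then exposed to compounds in DMSO for 16 h. After LiveBLAzer B/G FRET substrate addition and 2 h at room temperature, beta-lactamase reporter fluorescence was read.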

[7] = target: Vitamin D3 receptor (Homo sapiens) (UniProt P11473); assay: qHTS assay to identify small molecule antagonists of the vitamin D receptor (VDR) signaling pathway (AID 743223; active = well fitted inhibition curve with a large enough effect in the signal ratio in the repeat runs, not every such curve was filed as active; the % refers to the signal ratio; note: % is set by controls: 0 for no effect and ±100 for the full control effect)
How it was run: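 VDR-bla cells were plated, incubated 4 h at 37C, then given compound and 1alpha,25-dihydroxyvitamin D3 (3 nM final). After 16 h at 37C, LiveBLAzer B/G FRET substrate was added for 2 h at room temperature and fluorescence read.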

[8] = qHTS assay to identify small molecule agonists of the vitamin D receptor (VDR) signaling pathway - cell viability counter screen (AID 743224); note: series mostly up to about 63 µM; % is set by controls: 0 for no effect and ±100 for the full control effect; nearly all actives have a fitted effect of over 50% in size
How it was run: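 VDR-bla cells were preincubated 4 h at 37C/5% CO2, then exposed to compounds for 16 h. After the 2 h room-temperature bla FRET read, CellTiter-Glo was added to the same wells and luminescence read after 30 min.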

[9] = qHTS assay to identify small molecule antagonists of the vitamin D receptor (VDR) signaling pathway - cell viability counter screen (AID 743225); note: % is set by controls: 0 for no effect and ±100 for the full control effect; nearly all actives have a fitted effect of over 50% in size
How it was run: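 VDR-bla HEK 293T cells, 4 h pre-incubation at 37C, then compound plus 1-alpha,25-dihydroxyvitamin D3 (3 nM final) for 16 h. After the beta-lactamase FRET read, CellTiter-Glo was added to the same wells; luminescence after 30 min at room temperature.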

[10] = qHTS assay to identify small molecule agonists of the NFkB signaling pathway - cell viability counter screen (AID 1159515; calls by dose curve; note: series mostly up to about 61 µM; % is set by controls: 0 for no effect and ±100 for the full control effect; nearly all actives have a fitted effect of over 55% in size)
How it was run: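 NFkB-bla ME-180 cells, 2,000/well, were plated overnight at 37 C, 5% CO2, then exposed to compounds in DMSO for 5 hr. After the bla FRET read, CellTiter-Glo was added to the same wells; luminescence was read after 30 min at room temperature.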

[11] = qHTS assay to identify small molecule agonists of the endoplasmic reticulum stress response signaling pathway (AID 1159516; active = well fitted activation curve with a large enough effect in the signal ratio in the repeat runs, not every such curve was filed as active; the % refers to the signal ratio; note: % is set by controls: 0 for no effect and ±100 for the full control effect)
How it was run: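 CellSensor ESRE-bla HeLa cells, carrying a beta-lactamase reporter driven by the ER stress response element, were plated overnight and exposed to compounds for 5 hr at 37 C. Reporter activity was read as FRET substrate fluorescence after 2 hr at room temperature.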

[12] = qHTS assay to identify small molecule antagonists of the retinoid-related orphan receptor gamma (ROR-gamma) signaling pathway - cell viability counter screen (AID 1159520); note: % is set by controls: 0 for no effect and ±100 for the full control effect; nearly all actives have a fitted effect of over 50% in size
How it was run: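 Cytotoxicity was read from cellular ATP (CellTiter-Glo luminescence) after 16 hr at 37 C with 1 uM doxycycline induction. The inducer was added 2 hr after compound transfer to Tet-on ROR gamma CHO cells.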

[13] = target: Nuclear receptor ROR-gamma (Homo sapiens) (UniProt P51449); assay: qHTS assay to identify small molecule antagonists of the retinoid-related orphan receptor gamma (ROR-gamma) signaling pathway (AID 1159521; note: nearly all actives have a fitted effect of over 50% in size; note: potency is the fitted concentration of half-maximal effect)
How it was run: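 Tet-on RORγ CHO cells carrying a ROR response element–luciferase reporter were pretreated with compounds for 2 h, then induced with 1 uM (final) doxycycline hyclate for 16 h at 37 C. Antagonism was read as decreased ONE-Glo luminescence.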

[14] = qHTS assay to identify small molecule agonists of the AP-1 signaling pathway - cell viability counter screen (AID 1159525; calls by dose curve; note: nearly all actives have a fitted effect of over 55% in size)
How it was run: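 Luminescent ATP readout (Cell Titer Glo, 30 min RT), normalised to DMSO and tetra n-octyl ammonium bromide controls. Cells were ME-180 AP-1-bla in 0.5% dialyzed FBS Opti-MEM, with a 5 h, 37 °C compound exposure.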

[15] = qHTS assay to identify small molecule agonists of the AP-1 signaling pathway (AID 1159526; calls by dose curve; note: % is set by controls: 0 for no effect and ±100 for the full control effect)
[16] = target: Retinoic acid receptor RXR-alpha (Homo sapiens) (UniProt P19793); assay: qHTS assay to identify small molecule agonists of the RXR signaling pathway (AID 1159527; calls by dose curve; note: % is set by controls: 0 for no effect and ±100 for the full control effect; nearly all actives have a fitted effect of over 35% in size)
Chain of Retinoic acid receptor RXR-alpha (Homo sapiens) (P19793 whole entry, looked up): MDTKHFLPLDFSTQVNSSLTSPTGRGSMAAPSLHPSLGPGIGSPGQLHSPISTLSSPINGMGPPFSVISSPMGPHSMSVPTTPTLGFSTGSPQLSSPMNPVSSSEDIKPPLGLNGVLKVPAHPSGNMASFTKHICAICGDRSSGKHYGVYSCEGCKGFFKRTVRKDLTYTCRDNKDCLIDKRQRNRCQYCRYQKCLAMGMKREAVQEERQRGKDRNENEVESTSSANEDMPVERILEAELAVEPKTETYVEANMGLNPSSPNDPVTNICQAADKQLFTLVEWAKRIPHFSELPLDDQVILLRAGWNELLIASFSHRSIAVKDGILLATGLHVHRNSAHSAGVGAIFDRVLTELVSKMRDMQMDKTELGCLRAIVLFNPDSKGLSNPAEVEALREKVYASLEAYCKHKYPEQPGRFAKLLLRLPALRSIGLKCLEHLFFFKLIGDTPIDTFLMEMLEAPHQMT
How it was run: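 GeneBLAzer RXR-alpha-UAS-bla HEK 293T cells in medium with 2% charcoal-stripped FBS, pre-incubated 5 hr at 37 C, then exposed to compounds 16 hr. Beta-lactamase reporter read by FRET substrate, 2 hr room temperature, 460/530 nm emission.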

[17] = qHTS assay to identify small molecule antagonists of the peroxisome proliferator-activated receptor delta (PPARd) signaling pathway - cell viability counter screen (AID 743213)
How it was run: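 Cytotoxicity counter screen: CellTiter-Glo luminescence read 30 min after addition, in the same wells as the reporter assay. There, PPARd UAS-bla HEK293H cells (3000/well) were treated 17 h at 37 C with compound and 300 nM L165041.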

O=C(O)c1cc(=O)c2ccccc2o1
inactive: Potency [1] | Potency [2] | Potency [3] | Potency [4] | Potency [5] | Potency [6] | Potency [7] | Potency [8] | Potency [9] | Potency [10] | Potency [11] | Potency [12] | Potency [13] | Potency [14] | Potency [15] | Potency [16]

Cc1cc(-c2ccc(N=Nc3cc(S(=O)(=O)O)c4ccccc4c3N)c(C)c2)ccc1N=Nc1cc(S(=O)(=O)O)c2ccccc2c1N
active: Potency [13] 30.8 µM
inactive: Potency [2] | Potency [4] | Potency [5] | Potency [6] | Potency [10] | Potency [11] | Potency [12] | Potency [14] | Potency [15] | Potency [16]

C=CC(C)(CCC=C(C)C)OC=O (centres undefined)
inactive: Potency [1] | Potency [3] | Potency [4] | Potency [5] | Potency [6] | Potency [7] | Potency [8] | Potency [9] | Potency [10] | Potency [11] | Potency [12] | Potency [13] | Potency [14] | Potency [15] | Potency [16]

Cc1nc2n(c(=O)c1CCN1CCC(c3noc4cc(F)ccc34)CC1)CCCC2
inactive: Potency [1] | Potency [2] | Potency [3] | Potency [4] | Potency [5] | Potency [6] | Potency [8] | Potency [9] | Potency [10] | Potency [11] | Potency [12] | Potency [13] | Potency [14] | Potency [15] | Potency [16]

CC(C)(C)CC(C)(C)c1ccc(Nc2ccc(C(C)(C)CC(C)(C)C)cc2)cc1
inactive: activity change, negative = cytotoxicity [1] -7.52% [at 5.95 µM] | activation [2] 5.67% [at 5.95 µM] | viability change, negative = cytotoxic [17] 2.44% [at 6.26 µM] | ratio activity, negative = inhibition [3] -4.33% [at 6.26 µM] | viability change, negative = cytotoxic [4] -9.89% [at 5.95 µM] | activity change, negative = cytotoxicity [5] 1.78% [at 5.95 µM] | activity change, negative = cytotoxicity [8] 10.9% [at 5.95 µM] | viability change, negative = cytotoxic [9] 20.6% [at 6.95 µM] | activity, negative = cytotoxic [10] -7.48% [at 6.95 µM] | activation [11] -2.77% [at 6.95 µM] | activity, negative = cytotoxicity [12] -0.0922% [at 8.39 µM] | activity change, negative = inhibition [13] 1.61% [at 8.39 µM] | viability change, negative = cytotoxic [14] -3.55% [at 6.97 µM] | activation [15] 15.6% [at 6.97 µM] | activation [16] 3.93% [at 6.98 µM]

OC1CCCc2ccccc21 (centres undefined)
inactive: Potency [1] | Potency [17] | Potency [4] | Potency [5] | Potency [6] | Potency [7] | Potency [8] | Potency [9] | Potency [10] | Potency [11] | Potency [12] | Potency [13] | Potency [14] | Potency [15] | Potency [16]

O=[N+]([O-])c1cccc(C(F)(F)F)c1
inactive: Potency [1] | Potency [2] | Potency [3] | Potency [4] | Potency [5] | Potency [6] | Potency [7] | Potency [8] | Potency [9] | Potency [10] | Potency [11] | Potency [12] | Potency [13] | Potency [14] | Potency [15] | Potency [16]

CCC(=O)C(=O)CC
inactive: Potency [1] | Potency [2] | Potency [3] | Potency [4] | Potency [5] | Potency [6] | Potency [7] | Potency [8] | Potency [9] | Potency [10] | Potency [11] | Potency [12] | Potency [13] | Potency [14] | Potency [15] | Potency [16]
